From PubChem BioAssay
SIRT5 block: SIRT5 desuccinylase inhibitors, primary screen, biochemical, fluorescence imaging, single point, set 5; NAD-dependent protein deacylase sirtuin-5, mitochondrial (Homo sapiens), Q9NXA8; Purified SirT5, succinyl-peptide AMC, trypsin-coupled fluorescence; inhibition, % at 15 µM; 1.1% of 330,000 active; in the data active = inhibition above about 15%
Target sequence (Q9NXA8 whole entry, looked up): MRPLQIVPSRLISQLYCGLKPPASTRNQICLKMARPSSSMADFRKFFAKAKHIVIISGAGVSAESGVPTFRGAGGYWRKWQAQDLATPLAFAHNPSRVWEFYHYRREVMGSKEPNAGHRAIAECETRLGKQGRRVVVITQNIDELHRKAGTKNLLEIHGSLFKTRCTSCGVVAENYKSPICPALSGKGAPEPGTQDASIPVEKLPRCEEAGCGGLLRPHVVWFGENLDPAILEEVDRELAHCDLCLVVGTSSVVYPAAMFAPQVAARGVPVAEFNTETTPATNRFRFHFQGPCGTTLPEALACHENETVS
PfHsp90 set2: growth inhibition of PfHsp90-expressing yeast, primary screen, antimalarial PfHsp90 inhibitor project, S. cerevisiae, BacTiter-Glo luminescence, single point, set 2; BacTiter-Glo ATP, 48 h; yeast lacking PDR1 and PDR3 efflux regulators; 0.32% of 310,000 active; inhibition, % at 9.4 µM;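 active = every replicate shows inhibition above about 80%, whatever the replicate mean, limit read from the data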
NSD2 HMT inh: NSD2 histone methyltransferase inhibitors, primary screen, biochemical, AlphaScreen, single concentration, set 2; Histone-lysine N-methyltransferase NSD2 (Homo sapiens), O96028; NSD2 peptide methylation, 120 min; inhibition, % at 12.5 µM; 0.54% of 310,000 active; in the data active = inhibition above about 50%
Casp6 inh: human caspase-6 inhibitors, primary screen, biochemical, VEID-R110 fluorescence, single point, set 2. P55212. purified caspase-6, Z-VEID-R110 cleavage fluorescence. inhibition, % at 12.5 µM. 0.53% of 350,000 active;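 active = mean inhibition across replicates at least about 35%, with every replicate also reaching that limit, limit read from the data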
ARNT-TACC3 inh: disruptors of ARNT/TACC3 protein interaction, primary screen, biochemical, AlphaScreen, single concentration; AID 623870, 2012; inhibition, % at 9.99 µM; Transforming acidic coiled-coil-containing protein 3 (Homo sapiens), Q9Y6A5; 0.66% of 390,000 active; AlphaScreen His-ARNT PAS-B/GST-TACC3 binding, luminescence; TACC3 fragment carries E629A point mutation;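 active = mean inhibition of replicates at least 50% and at least half of replicates each reaching 50%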
Large screens that a line does not name were inactive. Compounds with a hit are over-represented: about 2.1% of the library has one in this group of screens.

COc1ccc(C(=O)Nc2cc(C(=O)O)cc(C(=O)O)c2)cc1Cl	Casp6 inh 82
COc1ccc(CCNC(=O)C23CCC(C)(C(=O)C2Br)C3(C)C)cc1OC (centres undefined)	ARNT-TACC3 inh 49
Cc1ccc(S(=O)(=O)N(C)C[C@H]2Oc3ccc(NC(=O)Cn4cnnn4)cc3CC(=O)N([C@@H](C)CO)C[C@H]2C)cc1	SIRT5 block 34.4 (no result: PfHsp90 set2, NSD2 HMT inh)
Cn1c(Cc2ccccc2)nnc1SCc1cc(=O)n2ccsc2n1	none (no result: PfHsp90 set2)
O=[N+]([O-])c1ccc(CS(=O)c2ccccc2)cc1 (centres undefined)	none
CCCn1c(N)c(C(=O)CN2CCN(S(=O)(=O)c3cccc(Cl)c3)CC2)c(=O)[nH]c1=O	Casp6 inh 41
O=C(Cn1cncn1)N/N=C/c1ccncc1	none (no result: NSD2 HMT inh)
O=c1cc(Br)c(O)c(Br)cc1Br	Casp6 inh 91
O=C(COC(=O)Cc1cccc(C(F)(F)F)c1)NCc1ccco1	Casp6 inh 58.2 (no result: PfHsp90 set2)
COc1ccc(S(=O)(=O)Nc2ccc3c(c2)C(=O)N([C@H](C)CO)C[C@@H](C)[C@@H](CN(C)S(=O)(=O)c2ccc(Cl)cc2)O3)cc1	SIRT5 block 20 (no result: NSD2 HMT inh)
C[C@@H](NC(=O)C[C@@H]1CC[C@H]2[C@@H](COC[C@@H](O)CN2Cc2cc(F)ccc2F)O1)c1ccccc1	none (no result: PfHsp90 set2, NSD2 HMT inh)
C[C@H](CO)N1C[C@H](C)[C@@H](CN(C)Cc2cccc(C(=O)O)c2)Oc2cc(Br)ccc2S1(=O)=O	none (no result: PfHsp90 set2, NSD2 HMT inh)
C[C@H]1CN([C@@H](C)CO)C(=O)c2cc(NC(=O)Cn3cnnn3)ccc2O[C@H]1CN(C)S(=O)(=O)c1ccc(F)cc1	none (no result: PfHsp90 set2, NSD2 HMT inh)
Cc1ccc(NC(=O)CN2C(=O)N/C(=C\c3cccn3-c3cccc(C(=O)O)c3)C2=O)cc1	none (no result: SIRT5 block, Casp6 inh, ARNT-TACC3 inh)
O=C(C1CCC1)N1CC2(C1)[C@@H](c1ccccc1)[C@@H](CO)N2C(=O)c1ccccn1	none (no result: PfHsp90 set2, NSD2 HMT inh, ARNT-TACC3 inh)
CO[C@H]1CC[C@@H]2CCN(C)C(=O)CC3(CCCCC3)CN(C)C(=O)c3cccc(C#N)c3OC[C@H]1O2	none (no result: PfHsp90 set2, NSD2 HMT inh)
COc1ccc(/C=C2\SC(=O)NC2=S)cc1OC	Casp6 inh 45.3
CC(C)C(OC(=O)C1=Cc2ccccc2OC1)C(=O)NCC1CCCO1 (centres undefined)	Casp6 inh 47 (no result: NSD2 HMT inh)
COc1ccc(Cl)cc1NC(=O)CN(C)CC(=O)Nc1cc(OC)c(OC)c(OC)c1	SIRT5 block 15.3
C[C@@H]1CN([C@H](C)CO)C(=O)c2cc(N(C)C)ccc2O[C@H]1CN(C)C(=O)Nc1ccc(C(F)(F)F)cc1	none (no result: PfHsp90 set2, NSD2 HMT inh)
O=C(COC(=O)Cc1ccc(F)cc1)NCc1ccco1	none
Oc1cccc2ccc(/C=C/c3ccccc3Cl)nc12	PfHsp90 set2 99.9
CCOc1cccc(/C=N/NC(=O)c2cc(C3CC3)[nH]n2)c1O	ARNT-TACC3 inh 71
CCC(=O)Nc1ccc2c(c1)OC[C@@H](C)N(C(=O)COC)C[C@H](C)[C@H](OC)CN(C)C2=O	none (no result: PfHsp90 set2, NSD2 HMT inh)
CO[C@@H]1CN(C)C(=O)c2ccc(NC(C)=O)cc2OC[C@H](C)N(C(=O)CC2CC2)C[C@H]1C	none (no result: PfHsp90 set2, NSD2 HMT inh)
COc1ccc(S(=O)(=O)N(C)C[C@@H]2Oc3c(NC(=O)c4ccncc4)cccc3C(=O)N([C@@H](C)CO)C[C@@H]2C)cc1	none (no result: PfHsp90 set2, NSD2 HMT inh)
C[C@H](CO)N1C[C@H](C)[C@H](CN(C)Cc2cccc(C(F)(F)F)c2)Oc2ncc(-c3ccc(F)cc3)cc2C1=O	SIRT5 block 18 (no result: PfHsp90 set2, NSD2 HMT inh, ARNT-TACC3 inh)
O=C(Cn1cnc([N+](=O)[O-])n1)N/N=C/c1ccccc1O	ARNT-TACC3 inh 75.3 (no result: SIRT5 block, Casp6 inh)
O=C(O)c1c2c(nc3ccc(S(=O)(=O)N4CCC(C(=O)NC5CCCCCC5)CC4)cc13)CCCC2	Casp6 inh 43.1
CCCn1c(SCC(=O)N2CCCC(C)C2)nnc1-c1ccccn1 (centres undefined)	SIRT5 block 24
COc1ccc(C(=O)Nc2ccc3ccccc3c2)c(OC)c1	Casp6 inh 43
COc1ccc(NC(=O)N[C@@H]2CC[C@@H](CCn3cc(-c4ccccn4)nn3)O[C@H]2CO)cc1	ARNT-TACC3 inh 61.4 (no result: PfHsp90 set2, NSD2 HMT inh)
COCC#Cc1cnc2c(c1)C(=O)N([C@@H](C)CO)C[C@H](C)[C@@H](CN(C)C(=O)c1cccnc1)O2	none (no result: PfHsp90 set2, NSD2 HMT inh)
Cc1nc2ccc(NS(=O)(=O)c3c(F)cc(F)cc3Br)cc2s1	Casp6 inh 40 (no result: PfHsp90 set2)
